TcdB inh – TcdB glycohydrolase inhibition. TcdB glycohydrolase enzymatic assay, plate reader. hit rate 0.24% among 350,000. inhibition, % at 9.99 µM; in the data active means inhibition above about 10%
VHR inh abs – DUSP3 (human) phosphatase inhibition. P51452. recombinant VHR phosphatase, pNPP absorbance. inhibition, % at 13.3 µM. hit rate 0.52% among 290,000; in the data active means inhibition above about 50%
PrPC TRFRET – cell surface PrPC inhibition, primary TR-FRET screen; P04156; TR-FRET read-out; inhibition, % at 13.8 µM; hit rate 0.43% among 370,000; AID 720596; in the data active means inhibition above about 24%; further: 0% = median of the test wells and 100% = reference compound wells
PrPC TRFRET cf – cell surface PrPC inhibition, TR-FRET confirmation. inhibition, % at 13.8 µM. cell surface PrPC level. hit rate 65% among 1,500. shares compounds with PrPC TRFRET; in the data active means inhibition above about 25%
LD9 tox – kills or reduces viability of LD9 cells in PrPc counter-screen; shares compounds with PrPC TRFRET; LD9 cells cytotoxicity, luminescence viability; inhibition, % at 13.8 µM; hit rate 29% among 1,500; AID 743201; in the data active means inhibition above about 9.5%
An asterisk follows results filed as active; . = no result shown. This is a sample that favours compounds with a hit; in the whole collection about 0.82% have one here.

SMILES	TcdB inh	VHR inh abs	PrPC TRFRET	PrPC TRFRET cf	LD9 tox
O=C(CSc1ncnc2ccccc12)NCc1ccco1	.	38	76*	77*	-1
C[C@@H]1CCCCO[C@@H](CN(C)Cc2ccc(C(=O)O)cc2)[C@H](C)CN([C@@H](C)CO)C(=O)c2cc(NC(=O)Nc3ccc(F)cc3)ccc2O1	-3	.	.	.	.
Oc1ccc(C[C@@H]2CNCCN2CCc2cc(C(F)(F)F)cc(C(F)(F)F)c2)cc1	0	.	-12	.	.
Oc1ccc(Cc2ncc(C(F)(F)F)cc2Cl)cc1	0	13	-3	.	.
O=C(CN1CCCCC1)Nc1c2c(nc3ccccc13)N(c1ccccc1)CC2	1	26	44*	102*	12*
C[C@H]1CN([C@@H](C)CO)S(=O)(=O)c2ccc(-c3cccc(C#N)c3)cc2O[C@H]1CN(C)Cc1cccc(F)c1	-1	.	.	.	.
CCN1/C(=C/c2ccc3cccc(C)c3[n+]2CC)Sc2ccccc21	.	19	28*	36*	54*
O=C(Cc1ccc(-c2ccccc2)cc1)Nc1ccccn1	-1	33	7	.	.
CC(=O)c1ccc(OCc2cc(C(=O)N(C)Cc3nc4c(C)cccc4[nH]3)no2)cc1	0	6	27*	26*	0
COc1c(F)cc2[nH]c3c(c2c1F)CCNC3=O	0	.	30*	6	-5
O=C(Nc1nc(-c2ccccn2)cs1)c1ccc(F)c(S(=O)(=O)N2CCOCC2)c1	1	.	27*	33*	18*
COc1ccc(NC(=O)c2sc(=O)n(Cc3ccc(F)c(Cl)c3)c2C)cc1OC	-8	.	30*	17	0
C[C@@H]1CCCCO[C@@H](CN(C)CC2CCCCC2)[C@H](C)CN([C@@H](C)CO)C(=O)c2cc(NC(=O)Cc3ccccc3)ccc2O1	-1	.	.	.	.
O=[N+]([O-])c1ccc2nc(CNc3nc(N4CCOCC4)nc4c3ncn4-c3ccsc3)[nH]c2c1	.	.	12	.	.
Cc1ccccc1-n1c(O)c(/C=C/C=Nc2ccccc2)c(=O)[nH]c1=O	.	2	-8	.	.
CCOC(=O)N1CCN(c2c(-c3ccc(C(C)C)cc3)c(=O)c2=O)CC1	.	20	-10	.	.
O=C(CSc1ccc([N+](=O)[O-])cn1)Nc1ccc2c(c1)OCCO2	2	28	41*	-11	0
C(=N\n1c2ccccc2c2ccccc21)/c1ccccc1	1	8	3	.	.
CC(C)OC(=O)CSc1nc(C(C)C)nc2ccccc12	1	8	3	.	.
N#Cc1c(SC(C(=O)O)c2ccccc2)nc2c(c1-c1cccs1)CCCC2 (configuration not stated)	-1	2	52*	52*	-9
CCC(C)NC(=O)c1cccc(OCc2c(C)noc2C)c1 (configuration not stated)	1	-7	-1	.	.
COc1cc(CN2CCCC(C(=O)Nc3ccccc3Oc3cccnc3)C2)ccc1F (configuration not stated)	2	13	4	.	.
COc1cccc(Oc2cn[nH]c2-c2ccc(O)cc2O)c1	.	-2	-7	.	.
O=c1[nH]c(=O)n(Cc2ccco2)c2c1C(C(F)(F)F)(C(F)(F)F)N=C(Cc1ccccc1)N2	.	23	56*	47*	8
C[C@H]1CN([C@@H](C)CO)C(=O)c2ccccc2-c2ccccc2CO[C@H]1CN(C)C(=O)Nc1ccccc1	1	.	.	.	.
SMILES	TcdB inh	VHR inh abs	PrPC TRFRET	PrPC TRFRET cf	LD9 tox
CC(=O)N1c2ccc(S(=O)(=O)N3CCCC(C(=O)Nc4ccc(F)cc4)C3)cc2CC1C (configuration not stated)	1	-10	35*	39*	16*
Cc1[nH]c2ccccc2c1/C=N/NC(=O)c1ccccc1	1	-13	-3	.	.
Cc1noc(C)c1S(=O)(=O)Nc1ccc2c(c1)C(=O)N([C@@H](C)CO)C[C@@H](C)[C@H](CN(C)C(=O)CCC(F)(F)F)OCCCC[C@H](C)O2	-1	.	.	.	.
CCOC(=O)C(C)Sc1nc2c(c(-c3cccs3)c1C#N)CCC2 (configuration not stated)	1	-8	65*	76*	-4
COc1ccc(-c2ccc([C@@H]3[C@@H](CO)N4CCCCN(C(=O)c5ccc6c(c5)OCO6)C[C@@H]34)cc2)cc1	-12	.	.	.	.
C[C@H]1CN([C@@H](C)CO)C(=O)c2cc(NC(=O)CCN3CCOCC3)ccc2O[C@H]1CN(C)Cc1ccc(C(=O)O)cc1	-1	.	.	.	.
O=C(Nc1ccc(-c2nnco2)cc1)c1ccccc1	.	-4	5	.	.
COC(=O)[C@H](CC1(c2cn(S(=O)(=O)CC[Si](C)(C)C)c3ccccc23)C(=O)Nc2ccccc21)NC(=O)OC(C)(C)C (some centres not stated)	.	.	47*	59*	-1
Brc1ccc2ncnc(NCc3ccccc3)c2c1	.	-19	48*	50*	12*
O=C(Nc1sc2c(c1C(=O)NCCCO)CCCC2)c1ccccc1	1	5	13	.	.
Cc1cc(-c2ccc(S(=O)(=O)NCc3ccc(F)cc3)cc2)on1	-1	8	-4	.	.
CO[C@@H]1CN(C)C(=O)c2cc(NC(=O)C3CC3)ccc2OC[C@H](C)N(C(=O)c2cnccn2)C[C@H]1C	-1	.	.	.	.
C[C@@H](O)C#Cc1cnc2c(c1)C(=O)N([C@@H](C)CO)C[C@H](C)[C@H](CN(C)Cc1ccccn1)O2	0	.	.	.	.
CC1C(=O)CC(c2ccc([N+](=O)[O-])cc2)NC1c1ccc([N+](=O)[O-])cc1 (configuration not stated)	2	33	-20	.	.
Cc1cccc2cccnc12	1	.	3	.	.
Cc1nn(-c2ccccc2)c2sc(C(=O)NCc3ccc(F)cc3)cc12	.	.	-2	.	.
Cc1ccnc2c1ccc1cccnc12	1	.	35*	38*	35*
Cc1cc(C(=O)Nc2cccc3c2O[C@H](CN(C)C(=O)Nc2c(C)noc2C)[C@@H](C)CN([C@@H](C)CO)C3=O)n(C)n1	0	.	.	.	.
COc1cccc(NC2c3ccccc3C(=O)N2Cc2ccccc2Cl)c1 (configuration not stated)	0	6	29*	7	-4
CO[C@H]1CN(C)C(=O)c2cc(NC(=O)C3CC3)ccc2OC[C@@H](C)N(Cc2cncnc2)C[C@H]1C	0	.	.	.	.
C[C@H](CO)N1C[C@H](C)[C@H](CN(C)C(=O)Nc2ccc3c(c2)OCO3)Oc2ncc(-c3cccnc3)cc2C1=O	1	.	.	.	.
O=C(Cc1ccccc1F)NNC(=O)c1cccs1	0	.	13	.	.
CCCNC(=O)N1C[C@H](C)[C@H](OC)CN(C)C(=O)c2ccc(NS(C)(=O)=O)cc2OC[C@H]1C	-2	.	.	.	.
CCOc1cc(C(=O)N[C@@H](C)C(=O)N2CCC3(CC2)NCCc2[nH]cnc23)cc(OCC)c1OCC	1	10	-3	.	.
O=C(C[C@H]1C=C[C@H](NC(=O)CCN2CCCCC2)[C@H](CO)O1)Nc1ccccc1	-1	.	.	.	.

Screening results (PubChem BioAssay)
